Bioassay records as filed in PubChem BioAssay.
CHT PAM: allosteric activators of human choline transporter CHT. Q9GZV3. CHT-expressing cells, membrane potential dye, choline EC20; active compounds read high; LV-AA mutant CHT in HEK293 cells. B-score at 10 µM. 310,000 tested, 0.49% active. AID 488977;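 active = initial fluorescence not abnormally high and integrated response B-score, plate-corrected, over 3 SD above library mean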
Target sequence (Q9GZV3 whole entry, looked up): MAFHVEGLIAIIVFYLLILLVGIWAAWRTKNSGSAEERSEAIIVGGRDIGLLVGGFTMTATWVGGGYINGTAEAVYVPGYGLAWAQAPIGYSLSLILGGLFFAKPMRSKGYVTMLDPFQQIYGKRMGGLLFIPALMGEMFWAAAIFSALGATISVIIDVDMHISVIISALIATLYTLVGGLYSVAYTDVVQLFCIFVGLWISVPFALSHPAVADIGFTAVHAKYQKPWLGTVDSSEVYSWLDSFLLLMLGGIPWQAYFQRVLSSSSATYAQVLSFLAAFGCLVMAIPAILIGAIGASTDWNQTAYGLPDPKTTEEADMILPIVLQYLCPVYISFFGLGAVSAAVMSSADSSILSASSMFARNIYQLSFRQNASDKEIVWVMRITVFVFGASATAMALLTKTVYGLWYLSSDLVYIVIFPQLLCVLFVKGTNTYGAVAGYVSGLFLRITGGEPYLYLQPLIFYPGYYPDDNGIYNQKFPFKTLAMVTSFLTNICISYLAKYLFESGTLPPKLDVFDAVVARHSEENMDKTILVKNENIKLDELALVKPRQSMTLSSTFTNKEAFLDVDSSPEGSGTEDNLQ
CHT block: human CHT choline transport inhibition; B-score at 10 µM; CHT-expressing cells, membrane potential dye, choline response; active compounds read low; 310,000 tested, 0.86% active; Q9GZV3;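 active = B-score over 3 SD under the library average, and starting fluorescence ratio not unusually high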;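 note: choline stimulus applied at its EC90 after an EC20 pre-addition; B-score computed on integrated fluorescence ratio after choline addition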
TAG inh: inhibitors of triacylglycerol accumulation; inhibition, % at 12.5 µM; 230,000 tested, 0.66% active; H9c2 cells, Nile Red lipid (TAG) fluorescence; cells loaded with 200 µM oleic acid;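 active = pattern-corrected inhibition of lipid staining of at least 50% with the nuclear-stain viability signal not falling by more than 50%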;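 note: 0% = DMSO wells and 100% = triacsin C control wells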
beta cell repl: inducers of beta-cell replication in MIN6 cells; MIN6 cells proliferation, ATPlite luminescence, 48 h; cells starved in 0.2% serum; 100% = growth in 10% serum; proliferation, % at 10 µM; 330,000 tested, 0.29% active;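 active = compounds whose signal lies at least 3.5 SD above the mean of all wells on their plate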;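 note: 0% = DMSO-treated cells in low-serum medium and 100% = 10% serum control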
CHT block conf: human CHT inhibition, confirmatory screen. shares compounds with CHT block. CHT-expressing cells, choline membrane potential dye; LV-to-AA substituted CHT, HEK293 cells. CHT activity remaining % of control (active compounds read low), % at 10 µM. 2,400 tested, 70% active. AID 493221;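 active = choline transporter activity left, mean of duplicates at 10 µM, below buffer-only control mean minus 3 SD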;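 note: depolarization triggered by choline at its EC90 following an EC20 pre-addition; 0% = hemicholinium-3 full block and 100% = buffer-only control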
HEK293 CHT ctr: activity in parental HEK293 cells lacking CHT. AID 493222. membrane potential dye, choline response; active = decrease or increase beyond buffer ±3SD. shares compounds with CHT block. 2,400 tested, 4% active. membrane potential ratio readout (active if shifted either direction beyond buffer ±3SD; no single direction) at 10 µM;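 note: parental cells lack the transporter so any hit is non-specific; ratio is peak minus trough fluorescence over baseline after EC90 choline challenge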
* marks the source's active call; other numbers are inactive results; i = inactive; nt = no result given. In the library only some 1.7% were active in any assay of this set; here they are far more common.

SMILES | CHT PAM | CHT block | TAG inh | beta cell repl | CHT block conf | HEK293 CHT ctr
CSC1=C(C#N)C(c2ccccc2)C(C(C)=O)=C(C)N1 (centres undefined) | i | i | 5 | -3 | nt | nt
Cn1c(CN2CCCCC2)nc2cc(NC(=O)c3ccccc3Cl)ccc21 | i | -7.5* | nt | -4 | 40%* | i
O=C(NC1CCCCC1)N(Cc1ccccc1)Cc1ccco1 | i | -5.6* | -3 | -3 | 70%* | i
C=CCN(CC=C)S(=O)(=O)c1ccc2nc(NC(=O)C(C)C)sc2c1 | i | -7.3* | 41 | -2 | 43%* | i
COc1ccccc1CC(Cc1nc2ccccc2[nH]1)c1nc2ccccc2[nH]1 (centres undefined) | i | -8.6* | -6 | -4 | 36%* | i
OC(c1cc(Cl)cc(Cl)c1)c1ncc(-c2cccc(F)c2)[nH]1 (centres undefined) | nt | nt | -2 | nt | nt | nt
CCOC(=O)c1nc(NNC(=O)c2ccc([N+](=O)[O-])cc2)sc1C | i | -9.9* | -9 | -6 | 54%* | i
O=[N+]([O-])C(/C=C(\Cl)[N+](=O)[O-])=C1N(Cc2ccc(Cl)nc2)CCN1Cc1ccc(Cl)nc1 | i | i | nt | -2 | nt | nt
Cc1cccc(C)c1NC(=O)c1cnccn1 | i | i | 10 | 1 | nt | nt
CCOC(=O)CNS(=O)(=O)c1ccc2c3c(cccc13)C(=O)N2CC | i | i | 1 | 1 | nt | nt
CC(C)c1ccc(S(=O)(=O)/N=C2\C=C(NS(=O)(=O)c3ccccc3)C(=O)c3ccccc32)cc1 | i | -10* | nt | nt | 39%* | i
Cc1ccc(S(=O)(=O)CCC(=O)OC(C)C(=O)N2CCc3ccccc32)cc1 (centres undefined) | i | -7.4* | -2 | 0 | 37%* | i
COc1cc(C)c2c(c1OC)C(=O)CC2 | nt | nt | -13 | nt | nt | nt
CC(C)c1ccc(-c2nc3ccccc3s2)cc1 | i | -8.4* | -8 | -7 | i | i
CCOC(=O)N1CCC(NC(=O)CSCc2cnn(-c3ccccc3)c2-n2cccc2)CC1 | i | -7.3* | nt | 1 | i | i
COc1ccc(C(=O)NCc2nc(C)c(C)s2)cc1OC1CCN(C(C)C)CC1 | i | -13* | nt | -2 | 3.8%* | i
COc1ccc(-c2cc(=O)c3cc(OC)ccc3o2)cc1 | i | i | nt | -4 | nt | nt
CCOC(=O)c1ccc(NC(=O)c2nc[nH]c2C(=O)NCCCNC(=O)c2[nH]cnc2C(=O)Nc2ccc(C(=O)OCC)cc2)cc1 | nt | nt | 13 | -6 | nt | nt
O=C(c1cc2c(s1)CCCC2)N1CCN(CCO)CC1 | nt | nt | -5 | -3 | nt | nt
CC(NS(=O)(=O)OCC(Cl)(Cl)Cl)c1ccc(Br)cc1 (centres undefined) | i | -5.2* | 3 | -6 | 67%* | i
O=C(O)c1cccc(Nc2nc3ccccc3nc2NS(=O)(=O)c2ccc(F)cc2)c1 | nt | nt | -1 | 0 | nt | nt
Cc1ccc(S(=O)(=O)c2cc3ccccc3oc2=Nc2ccc3c(c2)OCO3)cc1 | i | i | 10 | -2 | nt | nt
Clc1cccc(CNCCNCc2cccc(Cl)c2)c1 | i | -7* | -11 | 0 | 70%* | i
Cc1ccc(S(=O)(=O)Nc2cc(C(=O)NCCN3CCCC3)ccc2N2CCCCC2)cc1 | i | -8.6* | nt | -6 | 23%* | 3.8*
CCOC(=O)c1sc(NC(=O)CSc2nnnn2-c2ccc(C)cc2)c(C(=O)OCC)c1C | i | i | nt | -2 | nt | nt
SMILES | CHT PAM | CHT block | TAG inh | beta cell repl | CHT block conf | HEK293 CHT ctr
C#CCOCCOCCOCCNc1nc(N2CCN(C(=O)[C@H]([C@@H](C)CC)n3cc([C@@H](N)CO)nn3)CC2)nc(N2CCN(C(=O)[C@H](CCCCN)n3cc([C@@H](N)CC(C)C)nn3)CC2)n1 | i | i | nt | 10 | nt | nt
CCOCCCn1c(SCC(=O)Nc2cccc(S(=O)(=O)NC3=NCCCCC3)c2)nc2ccccc2c1=O | i | -6.4* | -13 | 2 | i | i
N=c1n(Cc2ccccc2)c2ccccc2n1CC(O)COc1ccc(Cl)cc1Cl (centres undefined) | nt | nt | nt | -5 | nt | nt
O=C(NCCCN1CCOCC1)c1ccc2c(c1)N(Cc1c(F)cccc1Cl)C(=O)CS2 | i | i | nt | 0 | nt | nt
Nc1cc(=O)[nH]c(SCC(=O)Nc2ccc(Oc3ccccc3)cc2)n1 | i | i | nt | 0 | nt | nt
CCC(Oc1ccccc1)C(=O)Nc1nnc(C(F)(F)F)s1 (centres undefined) | i | -5.1* | -18 | -2 | i | i
CCOc1cc(/C=C2\N=C(SC)SC2=O)cc([N+](=O)[O-])c1OC(C)=O | i | -5.2* | -8 | -4 | 65%* | i
CC1CCN(S(=O)(=O)c2ccc3c(c2)N(CC(=O)NCCCN2CCCCC2C)C(=O)CS3)CC1 (centres undefined) | i | -5.5* | nt | 1 | 44%* | i
CCN(CC)CCCCCCCCOC(=O)c1cc(OC)c(OC)c(OC)c1 | i | -5.4* | 12 | -3 | 20%* | i
CN(CC(=O)Nc1ccc(N2CCOCC2)cc1)C(=O)C1CCCC1 | i | -8.3* | 14 | -2 | i | i
COc1ccc(CN2CCN(CC=C(C)C)C(CCO)C2)cc1Cn1cccn1 (centres undefined) | i | -6* | 8 | 2 | 64%* | i
Cc1nn(-c2ccccc2)c(N2CCCC2)c1/C=N/Nc1ccc(S(N)(=O)=O)cc1[N+](=O)[O-] | i | -5* | nt | -5 | i | i
Cc1ccc(S(=O)(=O)N(c2nc(NC(C)C)nc(NC(C)C)n2)n2cnnc2)cc1 | i | i | nt | 0 | nt | nt
CCOC(=O)c1[nH]c(C=O)c(C(=O)OCC)c1C | i | -5.2* | -9 | -4 | 69%* | i
CN(C)C(CNC(=O)c1ccc2c(=O)n(-c3ccccc3F)c(=S)[nH]c2c1)Cc1ccccc1 (centres undefined) | i | i | 15 | -2 | nt | nt
CCN1CCN(CCNC(=O)c2ccc3nc(-c4cccc(C)c4)c(-c4cccc(C)c4)nc3c2)CC1 | i | -8.7* | nt | -7 | 36%* | i
c1ccc(N2CCN(c3ncnc4scc(-c5cccs5)c34)CC2)cc1 | i | i | nt | -6 | nt | nt
C=CCN1C(c2cccc(C(F)(F)F)c2)=CS/C1=C(/C#N)c1nnc(N2CCOCC2)n1-c1ccccc1 | i | -6* | nt | 0 | i | i
CC(=O)Nc1ccc(S(=O)(=O)c2cc(O)ccc2O)cc1 | i | i | -2 | -3 | nt | nt
Cc1ccc(CN2C(=O)C(C)Sc3ccc(C#N)cc32)cc1 (centres undefined) | nt | nt | -2 | nt | nt | nt
CCOC(=O)N1CCN(S(=O)(=O)c2cc([N+](=O)[O-])c(C)cc2C)CC1 | i | i | 0 | 0 | nt | nt
Cc1noc(C)c1COC(=O)c1ccccc1Sc1ccccc1C#N | i | -6.1* | -17 | -2 | i | i
NC(=O)c1ccc(C2SCC(=O)N2Cc2ccccc2)cc1 (centres undefined) | i | -6.3* | 15 | -3 | i | i
